# PKM2 activator – qHTS Assay for Activators of Human Muscle isoform 2 Pyruvate Kinase; purified PKM2, Kinase-Glo ATP luminescence, activation; response scale: 0% is enzyme alone, no compound; hit rate 0.34% among 260,000; Pyruvate kinase PKM (Homo sapiens), P14618; Potency, µM (top dose mostly 57.5 µM), without a hit: at the highest dose activation, hits mostly activators; note: potency is the fitted concentration of half-maximal effect; nearly all actives have a fitted effect of over 55% in size
#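 hPK-M2, >95% pure; 0.1 mM ADP / 0.5 mM PEP final; imidazole pH7.2 buffer w/ 7 mM MgCl2, 50 mM KCl; 1 h RT; Kinase-Glo lum. Intermediate enzyme activity for dual inhibitor/activator qHTS.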
# CtBP-E1A blk – qHTS Assay for Inhibitors of the CtBP/E1A Interaction; hit rate 0.49% among 340,000; activity change, % (no concentration beside the values); AlphaScreen GST-E1A/His-CtBP binding, 1536-well; hits give low values; in the data active = activity change below about -65%; inconclusive = mostly about -30% to -63%
#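 Homogeneous bead-based format: GST-tagged E1A captured on glutathione donor beads, His-tagged CtBP on nickel acceptor beads; compounds precede bead addition by 2 h at 37 °C.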
# Gal4-VP16 FLuc – VP16 counterscreen qHTS for inhibitors of ROR gamma transcriptional activity; Drosophila S2 Gal4-VP16 UAS-luciferase, luminescence, 20 h; Potency, µM (highest dose often 53.6 µM), without a hit: top-dose activity, negative = inhibition, actives largely listed as inhibitors; hit rate 3.5% among 310,000; AID 2546, 2010;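 note: Gal4-VP16 expression switched on by copper sulfate through the metallothionein promoter; potency is the fitted concentration of half-maximal effect; nearly all actives have a fitted effect of over 50% in size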
# RORgamma inh – qHTS for inhibitors of ROR gamma transcriptional activity. Nuclear receptor ROR-gamma (Mus musculus), P51450. Drosophila S2 Gal4-RORgamma UAS-luciferase reporter, 20 h. Potency, µM (series often up to 53.6 µM), inactives show at the top dose activity change, negative = inhibition, hits mostly inhibitors. hit rate 5.4% among 310,000; note: potency is the fitted concentration of half-maximal effect; nearly all actives have a fitted effect of over 60% in size
#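 Read-out: Photinus luciferase luminescence; inhibitors lower reporter signal. Insect Schneider cells with Gal4-ROR gamma fusion under metallothionein promoter, UAS reporter; 700 uM final copper sulfate induction, 20 hr, ambient temperature.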
# Six1-Eya2 blk – qHTS Assay for Inhibitors of the Six1/Eya2 Interaction; AlphaScreen GST-Six1/His-Eya2 binding, biochemical; hits give low values; activity change, % (concentration not given with the values); hit rate 0.56% among 360,000; in the data active = activity change below about -65%; inconclusive = mostly about -30% to -63%
# Target sequence (O00167 whole entry, looked up): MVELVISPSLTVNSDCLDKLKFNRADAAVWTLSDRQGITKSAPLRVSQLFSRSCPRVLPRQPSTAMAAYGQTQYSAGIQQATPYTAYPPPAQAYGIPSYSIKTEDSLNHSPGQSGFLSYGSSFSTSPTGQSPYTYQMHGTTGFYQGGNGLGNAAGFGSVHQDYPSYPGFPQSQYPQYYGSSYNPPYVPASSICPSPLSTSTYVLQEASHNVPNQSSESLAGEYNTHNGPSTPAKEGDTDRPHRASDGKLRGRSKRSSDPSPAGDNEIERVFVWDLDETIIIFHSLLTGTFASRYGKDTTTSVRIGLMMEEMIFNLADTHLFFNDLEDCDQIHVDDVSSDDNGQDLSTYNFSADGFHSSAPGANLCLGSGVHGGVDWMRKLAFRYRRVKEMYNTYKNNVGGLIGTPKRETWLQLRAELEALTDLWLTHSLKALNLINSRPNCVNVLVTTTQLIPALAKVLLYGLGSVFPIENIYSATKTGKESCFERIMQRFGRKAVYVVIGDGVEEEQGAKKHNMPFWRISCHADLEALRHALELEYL
# Target sequence (Q15475 whole entry, looked up): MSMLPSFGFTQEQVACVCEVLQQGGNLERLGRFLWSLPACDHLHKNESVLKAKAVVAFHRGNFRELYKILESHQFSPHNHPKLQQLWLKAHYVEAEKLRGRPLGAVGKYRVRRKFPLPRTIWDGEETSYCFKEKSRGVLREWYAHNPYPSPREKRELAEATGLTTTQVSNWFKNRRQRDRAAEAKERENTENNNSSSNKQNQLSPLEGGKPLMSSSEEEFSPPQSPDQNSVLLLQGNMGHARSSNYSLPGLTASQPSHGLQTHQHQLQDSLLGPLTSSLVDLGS
#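 Homogeneous AlphaScreen proximity assay pairing GST-Six1 with His-tagged Eya2 (added as 5X mix: 250 nM and 500 nM) in 50 mM Tris pH 8.0, 300 mM NaCl, 1 mM TCEP. Glutathione donor and nickel acceptor beads; 1 h, 37 °C, dark.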
# Starred values were filed as active, the others as inactive; ? = inconclusive; . = no result given; [ ] = another dose, or the depositor's remark. Only some compounds are listed: those with a hit (about 5.6% of all), similar ones and a draw of the others. Unless noted, calls come from the whole dose curve; as a rule, active = well fitted curve in the direction sought with a large enough effect; inconclusive = small, poorly fitted or top-dose-only effect, or another doubt; inactive = no such curve, though single readings can be large; an effect the other way counts as inactive or inconclusive. % is set by controls: 0 for no effect and ±100 for the full control effect.
SMILES,PKM2 activator,CtBP-E1A blk,Gal4-VP16 FLuc,RORgamma inh,Six1-Eya2 blk
Cc1c(Cl)cccc1N=Cc1ccc([N+](=O)[O-])s1,2.1%,?,20µM*,?,-67.2*
Cc1cc(C)cc(NC(=S)NCCSc2ccc(Cl)cc2)c1,-6.3%,-2.7,5.01µM*,2.82µM*,-2.8
N/C(Cc1ccc(Cl)cc1Cl)=N\OC(=O)c1ccccc1,-0.7%,.,-1.9%,12.6µM*,-1.5
Cc1ccccc1-c1ccc2ncnc(-n3ccnc3)c2c1,.,.,12.6µM*,11.2µM*,.
O=C(c1ccccc1-c1ncc[nH]1)N1CCc2c([nH]c3ccccc23)C1c1ccccn1 (stereo not drawn),-7.8%,?,-16.7%,-2.9%,-10.2
COc1ccccc1/C=N/NC(=O)C(=O)Nc1ccccc1OC(F)(F)C(F)F,-9.1%,7.8,0.9%,-5.4%,0.0
CCS(=O)(=O)N1Cc2ccccc2CC1C(=O)Nc1nc2c(C)cccc2s1 (stereo not drawn),-1.2%,-5.3,5.62µM*,3.55µM*,-0.6
COc1ccc(-c2c(C)[nH]n3c(=O)c(Cc4ccccc4)c(C)nc23)cc1OC,28.1%,?,?,3.55µM*,-67.1*
Cc1cc(C)nc(SC2=CS(=O)(=O)c3ccccc32)n1,9.4%,-0.1,28.6%,-36.1%,-0.5
CCCCC/C=C\C/C=C\CCCCCCCC(=O)NCC(=O)O,.,.,-4.8%,-16.4%,.
Cc1cc2c(cc1S(=O)(=O)Nc1c(C)cccc1C)n(C)c(=O)c(=O)n2C,21.8%,0.0,1.5%,10.4%,-1.3
CCNc1nc(CN2CCOCC2)nc2sc3c(c12)CCC3,-2.0%,6.6,-6.7%,?,1.8
CS(=O)(=O)c1nc(-c2ccco2)cc(C(F)(F)F)n1,-3.8%,.,2.82µM*,2.51µM*,.
C[C@@H]1O[C@H](O[C@@H]2C(O)[C@H](O)[C@@H](CO)O[C@H]2Oc2cc(O)c3c(=O)cc(-c4ccc(O)cc4)oc3c2)[C@H](O)[C@H](O)[C@H]1O (stereo partly drawn),.,.,-10.4%,11.0%,.
CCOC(=O)C1(CC2CCCCO2)CCN(Cc2cc(F)ccc2-n2cccn2)CC1 (stereo not drawn),12.4%,-0.7,15.4%,15.5%,1.5
CC(C)(C)S(=O)(=O)c1ccc2nc3c(n2c1)CCCC3,0.1%,-1.3,-4.6%,-26.1%,1.6
Cc1cccc(-n2cc(CN3CCN(Cc4nccn4C)CC3)c(-c3cccc(F)c3)n2)c1,-3.8%,.,?,11.2µM*,0.7
COCCNC(=O)c1cc(S(=O)(=O)N2CCOCC2)ccc1SCc1cccc(OC)c1OC,-0.5%,1.2,-0.3%,1.4%,-1.9
Cc1cccc(C)c1OCC(O)CN1CCc2ccccc2C1 (stereo not drawn),.,0.3,.,.,-11.2
Cc1cccc(C(=O)NC(=S)N2CCN(C)CC2)c1,-2.2%,1.8,8.91µM*,1.26µM*,2.4
Brc1cccc(-c2nnc(SCc3nc4ccccc4[nH]3)o2)c1,?,11.0,-17.3%,11.2µM*,0.8
Cc1nn2c(=S)[nH]nc2[nH]c1=O,-1.4%,-22.3,0.7%,-0.6%,-2.6
CCN1C/C(=C/c2ccc(OC)c(O)c2)C(=O)/C(=C/c2ccc(OC)c(O)c2)C1,5.7%,.,?,6.31µM*,5.6
CCC(C)(O)c1[nH]c2ccc(C(=O)OC)cc2c1C (stereo not drawn),-10.4%,0.0,-5.8%,-5.1%,19.4
CC1Cc2ccccc2N1C(=O)C(C)n1cc(C(F)(F)F)cc(Cl)c1=O (stereo not drawn),.,-13.4,.,.,9.2
SMILES,PKM2 activator,CtBP-E1A blk,Gal4-VP16 FLuc,RORgamma inh,Six1-Eya2 blk
Cc1ccc2c(c1)c1ccc3c(c1n2C)C(=O)C=CC3=O,?,?,11.2µM*,11.2µM*,?
CCCCCCOC(=O)C1(O)CC2OC1(C)n1c3ccccc3c3c4c(c5c6ccccc6n2c5c31)C(=O)NC4 (stereo not drawn),.,.,4.5%[1.91 µM],-5.8%[1.91 µM],.
CC1=NN(C(=O)COc2ccccc2)C(O)(c2cccnc2)C1 (stereo not drawn),3.5%,.,-0.3%,4.7%,0.2
O=C(COc1cc2oc(=O)c3c(c2cc1Cl)CCC3)NCC(O)c1ccccc1 (stereo not drawn),.,-3.2,0.5%,-1.9%,-5.9
CCNc1ncc2nc(-c3ccc(Cl)cc3)c(=O)n(Cc3ccc(F)cc3)c2n1,.,.,4.3%,-8.7%,.
CCc1nnc(NC(=O)c2ccc(OC)cc2OC)s1,-17.5%,1.5,10µM*,6.31µM*,-1.4
COc1ccc(C(=O)/C=C/c2ccc(O)cc2)cc1,-3.3%,4.0,2µM*,0.316µM*,4.5
